PubChem BioAssay
Calls of active or inactive are those of the source.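 How the source made its calls, unless noted: active means superoxide response below 65% of plate, a cut near 3 SD across the whole screen; inactive means the rest.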

System: not listed separately
Test: calorie-restriction mimetic ROS inhibitors, yeast – validation compound set, pilot screen (AID 2706);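 further: yeast exposed to compound for one week at 30 degrees C before staining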;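 on Superoxide response (% of plate): 100% = mean of all compound wells on the same plate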
Conditions: S. cerevisiae aging, superoxide DHE fluorescence; at 10 µM, hits give low values

Superoxide response (% of plate), inactive:
N/C(=N/OS(=O)(=O)c1ccc([N+](=O)[O-])cc1)c1ccncc1 108%, CCSc1nc(O)c(C2OC(=O)c3c2ccc(OC)c3OC)c(=O)n1CC (stereo not given) 86.4%, COc1cc2ccc(=O)oc2c(O)c1OCC=C(C)C 102%, CC(=O)N1CC23C=CC(CC2CC12CCCCCC2)O3 (stereo not given) 102%, CC(=O)c1cn(C)c(=O)[nH]c1=O 103%, CC(=O)Oc1ccc(C2OC(=O)c3ccccc3N2C(C)=O)cc1 (stereo not given) 98.4%, O=C1c2ccccc2C(=O)C1c1ccccc1 95.2%, O=c1[nH]cnc2c1ncn2[C@@H]1O[C@H](CO)[C@@H](O)[C@H]1O 86.8%, Nc1ccc2[nH]ncc2c1 110%, CCN(CC)CCN1C(=O)C(=O)/C(=C(/O)c2c(C)[nH]c(C(=O)OC)c2C)C1c1cccnc1 (stereo not given) 95.2%, Cc1ccc2c(c1)c1c(n2C)C(=O)CCC1 86.4%, COc1ccc(N2C(=O)C3CCCN3C2=O)cc1 (stereo not given) 98.7%, COc1cccc(OC2OC3COC(C)(C)OC3C(O)C2NC(C)=O)c1 (stereo not given) 97.8%, CC[N+](C)(C)Cc1ccccc1Br 96.2%, C[C@H](NC(=O)Nc1ccccc1F)C(=O)O 106%, COc1cc(NC(=O)N[C@@H](Cc2ccccc2)C(=O)O)cc(OC)c1 106%, CN(C)CCOc1ccccc1Cc1ccccc1 85.8%, CCc1cn([C@H]2C[C@H](O)[C@@H](CO)O2)c(=O)[nH]c1=O 95.6%, COc1ccc(CCn2c(C)cc3c(c2=O)C(c2ccncc2)C(C#N)=C(N)O3)cc1OC (stereo not given) 102%, CC(C)(C)C(=O)NC(=S)Nc1sc2c(c1C(N)=O)CCC2 109%, Cc1cc(C(=O)NC(CC(C)C)C(=O)O)cc(C)c1[N+](=O)[O-] (stereo not given) 96.9%, CCS(=O)(=O)Nc1cc(OC)c(OC)cc1Cc1nccc2cc(OC)c(OC)cc12 93.2%, CCn1c(O)c(/C=C2\C=Nc3ccccc32)sc1=O 108%, O=C(C1CCCCC1)N1CC(=O)N2CCc3ccccc3C2C1 (stereo not given) 109%, CCn1cc(C(=O)O)c(=O)c2cc(F)c(N3CCNCC3)cc21 104%, COc1cccc(N2CC34C=CC(O3)C(C(=O)O)C4C2=O)c1 (stereo not given) 97.6%, CC(=O)NCCCC(=O)NC(CCC(=O)OCc1ccccc1)C(=O)OCc1ccccc1 (stereo not given) 86.7%, Cn1cc(CN(CCO)Cc2cccs2)c(-c2cccc(Cl)c2)n1 92.3%, COc1ccc(C(=O)NC(=O)NC2(C(Cl)(Cl)Cl)OCCO2)cc1 86.9%, CC(=O)c1c(C)[nH]c(C(=O)OCc2ccccc2)c1C 103%, C=CCN1C(=O)c2oc3ccccc3c(=O)c2C1c1ccc(O)c(OC)c1 (stereo not given) 102%, COc1cc(OC)c(C(=O)CCCN2CCCC2)c(OC)c1 97.6%, CC(=O)OCC(=O)[C@@]1(OC(C)=O)[C@@H](C)C[C@H]2[C@@H]3C[C@H](F)C4=CC(=O)C=C[C@]4(C)[C@@]3(F)[C@@H](O)C[C@@]21C 97.6%, Cc1nnc(SCC(=O)N2CCCC(C(=O)c3ccc(Cl)cc3)C2)o1 (stereo not given) 95.6%, Fc1cc(F)cc(NC(=S)NCCCN2CCOCC2)c1 80.8%, COc1ccccc1C1(CC(=O)N2CCCCC2)CCOC(C(C)C)C1 (stereo not given) 97.5%, CCCCC[C@H](O)/C=C/[C@@H]1[C@@H](C/C=C\CCCC(=O)O)[C@H]2CO[C@@H]1C2 110%, CCC(=O)c1ccc(O)cc1 87.9%, Cn1c2[n+](c3ccc(Cl)cc3c1=O)Cc1ccccc1-2 97.2%

outcome, inactive:
CC(=O)CCc1oc2ccccc2c1-c1ccccc1

Biological target: Beta-adrenergic receptor kinase 1 (Homo sapiens) (UniProt P25098)
Test: GRK2 binders displacing RNA aptamer, biochemical, validation, human GRK2, bead flow cytometry (AID 488806;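 active means aptamer binding inhibition above 30%, about 3 SD of noise from non-fluorescent compounds; inactive means inhibition at or below 30%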)
Conditions: bead-bound GRK2, FAM-aptamer displacement, at 10 µM, hits give high values

Beta-adrenergic receptor kinase 1 (Homo sapiens), sequence (P25098 whole entry, looked up): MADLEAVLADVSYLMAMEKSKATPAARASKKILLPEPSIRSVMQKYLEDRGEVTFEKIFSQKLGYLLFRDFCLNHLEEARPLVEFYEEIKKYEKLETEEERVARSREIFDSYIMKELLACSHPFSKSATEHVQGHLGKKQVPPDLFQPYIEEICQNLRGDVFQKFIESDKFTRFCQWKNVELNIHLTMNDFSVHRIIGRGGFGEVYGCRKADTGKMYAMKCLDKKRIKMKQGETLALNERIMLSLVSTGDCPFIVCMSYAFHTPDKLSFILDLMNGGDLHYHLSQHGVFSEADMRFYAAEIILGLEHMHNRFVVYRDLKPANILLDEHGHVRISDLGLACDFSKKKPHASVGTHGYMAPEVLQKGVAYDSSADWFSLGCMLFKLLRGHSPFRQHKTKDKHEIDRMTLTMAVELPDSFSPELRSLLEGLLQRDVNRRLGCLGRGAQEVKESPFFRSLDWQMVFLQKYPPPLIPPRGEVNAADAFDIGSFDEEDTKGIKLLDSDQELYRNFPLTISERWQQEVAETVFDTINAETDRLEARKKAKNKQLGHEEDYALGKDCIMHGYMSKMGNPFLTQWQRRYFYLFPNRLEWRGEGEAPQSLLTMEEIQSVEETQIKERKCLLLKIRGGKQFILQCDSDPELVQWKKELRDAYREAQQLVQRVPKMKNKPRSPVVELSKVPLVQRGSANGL

Aptamer binding inhibition, inactive:
N/C(=N/OS(=O)(=O)c1ccc([N+](=O)[O-])cc1)c1ccncc1 1%, CCSc1nc(O)c(C2OC(=O)c3c2ccc(OC)c3OC)c(=O)n1CC (stereo not given) 2%, COc1cc2ccc(=O)oc2c(O)c1OCC=C(C)C -1%, CC(=O)N1CC23C=CC(CC2CC12CCCCCC2)O3 (stereo not given) 8%, CC(=O)c1cn(C)c(=O)[nH]c1=O 3%, CC(=O)Oc1ccc(C2OC(=O)c3ccccc3N2C(C)=O)cc1 (stereo not given) 1%, O=C1c2ccccc2C(=O)C1c1ccccc1 7%, O=c1[nH]cnc2c1ncn2[C@@H]1O[C@H](CO)[C@@H](O)[C@H]1O 2%, Nc1ccc2[nH]ncc2c1 12%, CCN(CC)CCN1C(=O)C(=O)/C(=C(/O)c2c(C)[nH]c(C(=O)OC)c2C)C1c1cccnc1 (stereo not given) 4%, Cc1ccc2c(c1)c1c(n2C)C(=O)CCC1 2%, COc1ccc(N2C(=O)C3CCCN3C2=O)cc1 (stereo not given) -1%, COc1cccc(OC2OC3COC(C)(C)OC3C(O)C2NC(C)=O)c1 (stereo not given) 2%, CC[N+](C)(C)Cc1ccccc1Br 4%, C[C@H](NC(=O)Nc1ccccc1F)C(=O)O 6%, COc1cc(NC(=O)N[C@@H](Cc2ccccc2)C(=O)O)cc(OC)c1 3%, CN(C)CCOc1ccccc1Cc1ccccc1 4%, CCc1cn([C@H]2C[C@H](O)[C@@H](CO)O2)c(=O)[nH]c1=O -1%, COc1ccc(CCn2c(C)cc3c(c2=O)C(c2ccncc2)C(C#N)=C(N)O3)cc1OC (stereo not given) 6%, CC(C)(C)C(=O)NC(=S)Nc1sc2c(c1C(N)=O)CCC2 2%, Cc1cc(C(=O)NC(CC(C)C)C(=O)O)cc(C)c1[N+](=O)[O-] (stereo not given) 4%, CCS(=O)(=O)Nc1cc(OC)c(OC)cc1Cc1nccc2cc(OC)c(OC)cc12 -1%, CCn1c(O)c(/C=C2\C=Nc3ccccc32)sc1=O 1%, O=C(C1CCCCC1)N1CC(=O)N2CCc3ccccc3C2C1 (stereo not given) 1%, CCn1cc(C(=O)O)c(=O)c2cc(F)c(N3CCNCC3)cc21 2%, COc1cccc(N2CC34C=CC(O3)C(C(=O)O)C4C2=O)c1 (stereo not given) 0%, CC(=O)NCCCC(=O)NC(CCC(=O)OCc1ccccc1)C(=O)OCc1ccccc1 (stereo not given) 1%, Cn1cc(CN(CCO)Cc2cccs2)c(-c2cccc(Cl)c2)n1 3%, COc1ccc(C(=O)NC(=O)NC2(C(Cl)(Cl)Cl)OCCO2)cc1 4%, CC(=O)c1c(C)[nH]c(C(=O)OCc2ccccc2)c1C 3%, C=CCN1C(=O)c2oc3ccccc3c(=O)c2C1c1ccc(O)c(OC)c1 (stereo not given) 2%, CC(=O)CCc1oc2ccccc2c1-c1ccccc1 -3%, COc1cc(OC)c(C(=O)CCCN2CCCC2)c(OC)c1 4%, CC(=O)OCC(=O)[C@@]1(OC(C)=O)[C@@H](C)C[C@H]2[C@@H]3C[C@H](F)C4=CC(=O)C=C[C@]4(C)[C@@]3(F)[C@@H](O)C[C@@]21C -1%, Cc1nnc(SCC(=O)N2CCCC(C(=O)c3ccc(Cl)cc3)C2)o1 (stereo not given) 1%, Fc1cc(F)cc(NC(=S)NCCCN2CCOCC2)c1 -5%, COc1ccccc1C1(CC(=O)N2CCCCC2)CCOC(C(C)C)C1 (stereo not given) 0%, CCCCC[C@H](O)/C=C/[C@@H]1[C@@H](C/C=C\CCCC(=O)O)[C@H]2CO[C@@H]1C2 -1%, CCC(=O)c1ccc(O)cc1 3%, Cn1c2[n+](c3ccc(Cl)cc3c1=O)Cc1ccccc1-2 1%
